Assay results published in PubChem BioAssay AID777 (Sanford-Burnham Center for Chemical Genomics, 2007).
The campaign covered roughly 96,000 compounds. About 19,000 (20%) were called active.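 The calls were made as follows: active = blocking of liver enzyme CYP2C9 beyond about 50% at 5 µM (limit read from the data); inactive = the rest.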 A selection follows.

Each compound was assayed against Cytochrome P450 2C9 (Homo sapiens) (UniProt P11712) (assay: blockers of cytochrome P450 2C9 activity – biochemical, luminescence, ADME assay, primary screen (AID 777)). Conditions: CYP2C9 Supersomes, luciferin-H conversion, at 5 µM, stronger effect = higher value.
Cytochrome P450 2C9 (Homo sapiens), sequence (P11712 whole entry, looked up): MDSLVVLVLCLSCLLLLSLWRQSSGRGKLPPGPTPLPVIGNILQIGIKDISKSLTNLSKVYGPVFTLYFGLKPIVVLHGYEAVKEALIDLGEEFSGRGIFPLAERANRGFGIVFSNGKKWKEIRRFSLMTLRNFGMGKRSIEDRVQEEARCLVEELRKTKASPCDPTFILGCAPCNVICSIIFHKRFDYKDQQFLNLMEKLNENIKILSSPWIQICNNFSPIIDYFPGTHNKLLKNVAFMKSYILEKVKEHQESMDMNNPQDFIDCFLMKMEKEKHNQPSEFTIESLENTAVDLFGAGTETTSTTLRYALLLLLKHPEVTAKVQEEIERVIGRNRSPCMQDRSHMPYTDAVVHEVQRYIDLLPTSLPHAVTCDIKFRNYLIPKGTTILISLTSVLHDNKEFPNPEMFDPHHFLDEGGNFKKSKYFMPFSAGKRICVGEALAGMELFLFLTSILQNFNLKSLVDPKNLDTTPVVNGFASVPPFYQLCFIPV
For `CCC(C)(C)NC(=O)C(c1cccn1C)N(Cc1ccc(C)cc1)C(=O)Cn1nnc2ccccc21` (centres undefined), the inhibition was 28.4% (inactive).
In the case of `CNC(=O)CN1C(=O)c2ccccc2S1(=O)=O`, the inhibition is reported as -5.9% (inactive).
For `CCCCCC(=O)Nc1ccc2oc(-c3ccncc3)nc2c1`, the inhibition was 75.3% (active).
In the case of `CCC(c1nnnn1Cc1ccco1)N(CCc1ccccc1)Cc1cc2ccc(OC)cc2[nH]c1=O` (centres undefined), the inhibition is reported as 91.9% (active).
For `CCOC(=O)c1nc(C)n(-c2ccc(Cl)cc2Cl)n1`, the inhibition was -0.6% (inactive).
With `CCn1c(SCC(=O)c2ccc(Cl)s2)nnc1-c1cccs1` the inhibition was 69.2% (active).
With `Fc1ccc(CSc2nnc(-c3cc4c(s3)-c3ccccc3CC4)o2)cc1` the inhibition was 52.4% (active).
`Cc1ccc(S(=O)(=O)NCC(C)NS(C)(=O)=O)cc1` (centres undefined) was tested, and the inhibition was 60.2% (active).
`CN1CCN(S(=O)(=O)c2ccc3[nH]cc(C(=O)O)c(=O)c3c2)CC1` was tested, and the inhibition was 2.4% (inactive).
`Cc1nc(Nc2ccc3c(c2)OCCO3)c2nnn(Cc3ccccc3Cl)c2n1` was tested, and the inhibition was 93.2% (active).
With `Cc1ccc2oc(=O)c3cnn(CC(=O)N4CCCCCC4)c3c2c1` the inhibition was 4.4% (inactive).
For `CCOC(=O)COc1cc(OCC(=O)OCC)c2c(=O)cc(-c3ccccc3)oc2c1`, the inhibition was 70.3% (active).
In the case of `N#Cc1c(N)nc2c3c(sc(=N)c2c1N)NC(=O)CC3c1ccccc1Cl` (centres undefined), the inhibition is reported as 8.6% (inactive).
In the case of `O=C(NCC(F)(F)F)Nc1nnc(C(F)(F)F)s1`, the inhibition is reported as -13.1% (inactive).
With `O=C(CCCOc1ccccc1)Nc1cccc(C(=O)O)c1` the inhibition was 9.5% (inactive).
For `O=C1NC(c2ccncc2)Nc2sc3c(c21)CCCC3` (centres undefined), the inhibition was 49.1% (inactive).
In the case of `CC(=O)Nc1ccccc1OC(=O)N1CCOCC1`, the inhibition is reported as -0.1% (inactive).
For `COc1ccccc1C(=O)Oc1ccc(N2C(=O)CCC2=O)cc1`, the inhibition was -113% (inactive).
`CC(C)Oc1ccc(CCc2n[nH]c(=S)n2Cc2ccccc2)cc1` was tested, and the inhibition was 16.2% (inactive).
`CC(C)Oc1ccc(Oc2ccc(C(F)(F)F)cn2)cc1` was tested, and the inhibition was 23.3% (inactive).
In the case of `CC(=O)Oc1ccc2c(C)c(CC(C)O)c(=O)oc2c1` (centres undefined), the inhibition is reported as -16% (inactive).
For `COc1cc(C2C(C(=O)Nc3ccccc3OC)=C(C)Nc3ncnn32)ccc1O` (centres undefined), the inhibition was 12.1% (inactive).
`CN1c2ccccc2-c2nc3ccccc3n2C1c1ccco1` (centres undefined) was tested, and the inhibition was 45.9% (inactive).
In the case of `Cc1ccc(Cc2cnc(N)s2)o1`, the inhibition is reported as 3% (inactive).
In the case of `COc1ccccc1CNC(=O)C1CCN(S(C)(=O)=O)CC1`, the inhibition is reported as -17.1% (inactive).
`Cc1ccc(OCc2nnc(NC(=O)OCC(C)C)s2)cc1` was tested, and the inhibition was 20.2% (inactive).
With `Cc1c(C=O)c2ccccn2c1C(=O)c1ccncc1` the inhibition was 40.3% (inactive).
In the case of `CCCN(Cc1cc2cccc(C)c2[nH]c1=O)S(C)(=O)=O`, the inhibition is reported as 36.4% (inactive).
`CC(=NCc1ccco1)c1c(C(F)(F)F)[nH]n(-c2nc3ccccc3s2)c1=O` was tested, and the inhibition was 64.2% (active).
In the case of `CCCNS(=O)(=O)c1ccc2c(c1)CCCN2C(C)=O`, the inhibition is reported as 4.5% (inactive).
In the case of `CCCS(=O)(=O)C(=C1Nc2ccccc2N1)S(=O)(=O)CCC`, the inhibition is reported as 8.7% (inactive).
For `CC(C)CCSc1ncnc2c1oc1nc3c(cc12)COC(C)(C)C3`, the inhibition was 55.7% (active).
In the case of `Nc1ccc(C(=O)OCC(=O)NC2CCCc3ccccc32)cc1[N+](=O)[O-]` (centres undefined), the inhibition is reported as -4.1% (inactive).
With `CCCn1c(SCC(=O)N2CCc3ccccc32)nnc1-c1ccncc1` the inhibition was 45.9% (inactive).
In the case of `CCCOn1c(-n2nc(C)cc2C)nc2ccccc2c1=O`, the inhibition is reported as 11.3% (inactive).
For `CCCn1c(SCC(N)=O)nnc1C(C)C`, the inhibition was -8% (inactive).
For `CSCC[C@H](NC(=O)NCc1cccs1)C(=O)O`, the inhibition was -6.8% (inactive).
In the case of `CC1=NN(c2cccc(Cl)c2)C(=O)C12CC(C)=C(C)CS2` (centres undefined), the inhibition is reported as 74.8% (active).
With `Cc1ccc(-n2ccc(=O)c(C(=O)O)n2)cc1` the inhibition was 54% (active).
In the case of `O=C(Nc1ncccn1)c1cccs1`, the inhibition is reported as -3.3% (inactive).
For `COc1ccc(C(CNC(=O)c2cccnc2SC)N2CCOCC2)cc1` (centres undefined), the inhibition was 6.9% (inactive).
In the case of `COc1c(Cl)cc(C(=O)Nc2ccc(Cl)cn2)cc1Cl`, the inhibition is reported as -12.2% (inactive).
`COc1ccc(N(Cc2cc3cc(OC)ccc3[nH]c2=O)S(C)(=O)=O)cc1` was tested, and the inhibition was 26.9% (inactive).
For `COc1ccc2ccccc2c1CNCc1ccccn1`, the inhibition was -4.5% (inactive).
In the case of `CCCc1nc2ccccc2c(=O)n1NC(=O)c1c(O)c2ccccc2[nH]c1=O`, the inhibition is reported as 60.6% (active).
For `CCN(Cc1ccccc1)C(=O)CSc1nc(C)cc2c1C(=O)OC2`, the inhibition was -130% (inactive).
`CC(C)CNC(=O)COC(=O)/C=C/c1ccccc1[N+](=O)[O-]` was tested, and the inhibition was -41.6% (inactive).
For `COc1ccccc1OCCC(=O)OCC(=O)NC(=O)NC(C)(C)C`, the inhibition was 2.5% (inactive).
`CC1Oc2ccccc2N(Cc2cccnc2)C1=O` (centres undefined) was tested, and the inhibition was 14% (inactive).
For `COCc1cc(C)nc2sc(C(=O)NC3CCCCC3)c(N)c12`, the inhibition was 4.7% (inactive).
For `C=CCN(C(=O)Cn1ncc2c1-c1cc(C)ccc1OC2)c1ccccc1`, the inhibition was 38.4% (inactive).
For `COc1cc2c(cc1OC)C(C(=O)NCc1ccco1)C1c3ccccc3CCN1C2=O` (centres undefined), the inhibition was 42% (inactive).
In the case of `N#Cc1nc(COc2ccc(Cl)cc2)oc1N1CCCC1`, the inhibition is reported as 39.8% (inactive).
With `Cc1nc2c(-c3ccc(F)cc3)c(C)nn2c(C)c1CCC(=O)NCc1ccco1` the inhibition was 24.9% (inactive).
`Cc1cc(C(=O)COC(=O)c2cccs2)c(C)n1-c1c(C)n(C)n(-c2ccccc2)c1=O` was tested, and the inhibition was 15.4% (inactive).
With `O=C(CN(Cc1ccccc1)C(=O)c1ccc2c(c1)OCCO2)NCc1ccc2c(c1)OCO2` the inhibition was 50.2% (active).
With `COc1ccc(-c2oc3ncn(Cc4ccco4)c(=N)c3c2-c2ccc(OC)cc2)cc1` the inhibition was 27.6% (inactive).
For `COc1ccc(C(C)=O)cc1CN1C(=O)NC2(CCCCC2C)C1=O` (centres undefined), the inhibition was 9.5% (inactive).
`CC(=O)c1c(N)n(C)c(=O)n(C)c1=O` was tested, and the inhibition was 21.6% (inactive).
`CC(C)Cn1c(CN(Cc2ccccc2)Cc2ccccc2)nc2c1c(=O)n(C)c(=O)n2C` was tested, and the inhibition was 72.2% (active).
`COc1ccc(C2=NOC3(CC(=O)N(c4ccc(C)cc4)C3=O)C2)cc1` (centres undefined) was tested, and the inhibition was 12% (inactive).
For `CCCCCOC(=O)NCCOC(=O)Nc1ccc(C(=O)OCC)cc1`, the inhibition was 48% (inactive).
`CC1(C)CC(=O)C=C(NCc2ccncc2)C1` was tested, and the inhibition was 7.3% (inactive).
In the case of `CCc1cccc(C)c1NC(=O)CSc1nnc(-c2ccco2)n1N`, the inhibition is reported as 16.9% (inactive).
